High-throughput results as filed in PubChem BioAssay.
D2 ag-1: activates the human D2 dopamine receptor; 360,000 tested, 0.084% active; activation, % (test concentration not listed); P14416; DiscoveRx PathHunter D2 beta-arrestin, luminescence, 90 min; 100% = 57 uM dopamine signal; in the data active = activation above about 40%
Target sequence (P14416 whole entry, looked up): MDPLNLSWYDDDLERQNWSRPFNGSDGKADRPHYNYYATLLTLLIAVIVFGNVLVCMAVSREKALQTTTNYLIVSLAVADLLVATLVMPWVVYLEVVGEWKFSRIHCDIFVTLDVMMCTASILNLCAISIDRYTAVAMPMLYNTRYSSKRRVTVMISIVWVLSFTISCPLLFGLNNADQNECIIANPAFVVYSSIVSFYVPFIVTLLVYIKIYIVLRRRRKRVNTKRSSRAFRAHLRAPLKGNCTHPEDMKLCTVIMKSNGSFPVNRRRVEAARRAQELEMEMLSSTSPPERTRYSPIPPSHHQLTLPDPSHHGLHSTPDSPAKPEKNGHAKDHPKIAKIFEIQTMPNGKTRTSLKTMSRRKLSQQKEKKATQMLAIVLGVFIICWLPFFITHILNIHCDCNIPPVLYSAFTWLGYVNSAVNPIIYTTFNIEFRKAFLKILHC
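Agonist mode: compounds alone added to overnight-plated D2 PathHunter cells for 90 min at 37 C, with 57 uM final dopamine (EC100) defining full response. Beta-arrestin recruitment detected by chemiluminescent reagent, read after 1 h at ambient temperature.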
D2 PAM-1: human D2 receptor positive allosteric modulation | P14416 | DiscoveRx D2 beta-arrestin cells, luminescence, 90 min; 100% = 57 uM dopamine signal | potentiation, % (concentration not given with the values) | 360,000 tested, 0.23% active | AID 624464; in the data active = potentiation above about 50%
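PathHunter beta-arrestin assay in DiscoveRx D2 cells. Compounds were added with an EC20 of dopamine (50 nM final) for 90 min at 37 deg C. Luminescence was read 1 h after detection reagent, with 57 uM dopamine as the EC100 control.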
D2 PAM-2: positive allosteric modulators of human D2 dopamine receptor; HEK293 T-REx D2, calcium flux, EC20 dopamine potentiation; potentiation, % at 10 µM; 340,000 tested, 0.34% active; AID 485347;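 active = potentiation over 3 SD above the plate norm, cut at about 30% in these data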; note: 0% is about no effect
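Using a no-wash calcium dye in inducible, force-coupled HEK293 Trex cells expressing D2, we tracked fluorescence each second for 180 s after compound, then for 180 s after EC20 dopamine to detect augmented signalling.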
D2 antag: antagonists of human D2 dopamine receptor. P14416. AID 485344. 340,000 tested, 2% active. inhibition, % at 10 µM. HEK293 TREx D2 cells, calcium flux, dopamine EC80; in the data active = inhibition above about 30%; inactive = below that, where a call was filed; note: 0% is about no effect
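Tetracycline-induced HEK293 TREx cells expressing D2 receptor forced-coupled to calcium signalling, loaded with no-wash calcium dye. Compounds added and calcium flux read 180 s, then dopamine added at EC80 and read a further 180 s.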
D2 ag-2: agonists of human D2 dopamine receptor; AID 485358; P14416; 340,000 tested, 0.53% active; HEK293 T-REx D2 cells, calcium flux agonist mode; activation, % at 2 µM;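 active = activation over 3 SD above normal in the single-dose calcium agonist read, cut at about 30% in these data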; note: 0% is about no effect
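In this primary screen, compounds producing a positive calcium signal within 180 s of addition to tetracycline-induced, force-coupled HEK293 Trex D2 cells are flagged; cells are dye-loaded with a no-wash calcium kit beforehand.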
Starred values were filed as active, the others as inactive; ? = inconclusive; . = not tested or not shown. Only some compounds are listed: those with a hit (about 2.4% of all), similar ones and a draw of the others.

SMILES	D2 ag-1	D2 PAM-1	D2 PAM-2	D2 antag	D2 ag-2
Cc1ccc2oc(C(=O)Nc3c(C(=O)c4ccc(C)c(F)c4)oc4ccccc34)cc(=O)c2c1	.	.	4	.	2
CCCCOC(=O)c1ccc(NC(=O)c2ccc3c(c2)CCN3S(C)(=O)=O)cc1	.	.	6	.	.
COc1cc(OC)c(C2=NOC(C(=O)NCc3cccnc3)C2)cc1Cl (configuration not stated)	3	54*	2	-1	0
CC(C)N(Cc1ccccc1)C(=O)CN1C(=O)c2ccccc2C1=O	-1	-3	-8	-3	0
Cc1cccc(CN2CCc3c([nH]c4ccccc34)C2)c1	-6	-11	-23	56*	1
COc1ccc(Cn2cc(C(=O)c3ccc(C)c(C)c3)c(=O)c3ccccc32)cc1	.	.	8	.	0
Clc1ccc(CN2CCC(c3ccccc3)CC2)cc1	1	-55	-26	85*	-1
C=C1C(=O)C=C[C@]2(C)C[C@@H]3OC(=O)[C@](C)(O)[C@H]3C[C@@H]12	-2	-9	-5	37*	0
Cc1ccc(NC(=O)Cc2ccc(-n3c(C)nc4cccnc43)cc2)c(Cl)c1	.	.	6	.	0
COc1c(Cl)cccc1-c1cn2ccc(C)cc2n1	3	-6	-15	35*	0
O=C(Cn1cc(S(=O)(=O)Cc2ccc(F)cc2)c2ccccc21)NCc1ccccc1Cl	.	.	1	.	-1
COc1ccccc1NC(=O)CSc1nc2c(oc3ccccc32)c(=O)n1-c1ccccc1F	.	.	3	.	1
COc1ccc(-c2c(C)nn3c(N4CCN(Cc5ccccc5)CC4)cc(C)nc23)cc1OC	-5	-1	31*	26	0
COc1ccc(C(C)=O)cc1CC(=O)NCCCn1ccnc1	1	-2	34*	-2	1
COc1ccccc1CNC(=O)c1cnc2sc(N3CCCCCC3)nn2c1=O	.	.	-3	.	0
O=C(NNC(=O)c1cc2ccccc2o1)c1ccc(F)cc1	-2	-15	-3	8	-1
CS(=O)(=O)N1CCN(c2ccc(NC(=S)NC(=O)c3ccccc3[N+](=O)[O-])cc2)CC1	3	-13	-14	33*	0
Cc1ccc(C(CC(=O)Nc2cc(C)cc(C)c2)N2Cc3ccccc3C2=O)cc1 (configuration not stated)	.	.	1	.	.
FC(F)(F)c1ccc(Oc2ccccc2Cl)nc1	-3	-1	8	7	2
c1ccc(N2CCN(c3nc4ccccc4n4nnnc34)CC2)cc1	0	19	8	-9	1
O=C(C1CCN(CC2CC=CCC2)CC1)N(CCc1ccccc1)Cc1ccccc1 (configuration not stated)	3	-15	-18	26	-1
N#C/C(=C\c1ccc(O)c(Br)c1)C(=O)NCc1ccccc1	-2	-5	14	69*	-1
COc1ccc(Br)cc1CNC(=O)C1CCN(c2nnc(-n3cccc3CNc3ccc(C)cc3)s2)CC1	.	.	1	.	0
CC1CCCN(C(=O)CSc2nnc(-c3ccc(S(=O)(=O)N4CCOCC4)cc3)n2C)C1 (configuration not stated)	0	0	0	-5	-2
CCN(Cc1ccccc1)Cc1c(O)ccc2oc(C)c(C(=O)Nc3ccccc3C)c12	.	.	5	.	-1
SMILES	D2 ag-1	D2 PAM-1	D2 PAM-2	D2 antag	D2 ag-2
O=C(Cn1cccc1C(=O)c1ccccc1)NCCN1CCOCC1	-2	-4	-15	55*	1
CCOc1ccc(CN2C(=O)c3ccccc3Sc3ccc(C(=O)NCc4ccco4)cc32)cc1	.	.	5	.	1
CN1C2=C(C#N)C(c3ccccc3)(C(F)(F)F)NC(=O)N2c2ccccc21 (configuration not stated)	2	6	13	32*	0
CSc1ccc(CN2CCC(Cc3ccccc3)CC2)cc1	-2	-83	-17	31*	-1
COc1ccc(C)cc1NC(=S)NC(C)c1ccc(OC)c(OC)c1 (configuration not stated)	0	53*	-2	-11	1
Cc1cc(C)cc(N=Cc2[nH]c3ccc(Br)c(Cl)c3c2O)c1	6	-12	-4	-4	34*
O=C(CCc1nc(-c2ccccc2)no1)Nc1cccnc1	-1	-4	-8	58*	0
Cc1ccc(OCc2ccc(-c3nc(C#N)c(NCc4ccccc4Cl)o3)o2)cc1	.	.	8	.	1
Cc1cc(C)c(C)c(OCCNCc2ccccc2)c1	4	-12	-17	75*	1
CCOC(=O)N1CCN(C(=O)CNC(=O)c2nn(-c3ccc(OC)c(Cl)c3)c(=O)c3ccccc23)CC1	13	19	43*	-7	-1
COc1cc(C(=O)NCCCc2nc3ccccc3n2CC(C)C)cc(OC)c1OC	.	.	-18	.	0
CC(C)C1Oc2ccccc2N(CC(=O)N2CCOCC2)C1=O (configuration not stated)	-2	3	-1	38*	0
NS(=O)(=O)c1ccc(NC(=S)Nc2ccn(Cc3cccc4ccccc34)n2)cc1	-3	-6	-19	42*	0
Cn1c(CN2CCCCC2)nc2cc(NS(=O)(=O)c3ccc(Cl)cc3)ccc21	-4	-22	-18	73*	1
CCC(=O)N1c2ccccc2CC1C(=O)NCc1ccc(CC)cc1 (configuration not stated)	.	.	-1	.	13
CC(=O)C(=Nc1ccc(Cl)cc1Cl)NNc1cccc(Cl)c1	?	125*	-6	-15	-1
CCc1ccc(CNC(=O)c2ccc(NC(=O)N3CCCCc4ccccc43)cc2)cc1	.	.	-10	.	0
CN1CCc2c(sc3c2C(=O)NC(c2ccc4c(c2)OCO4)N3)C1 (configuration not stated)	-2	-26	-21	32*	0
CCOc1cc2[nH]c(=O)n(CCCCC(=O)N3CCCCCC3)c(=O)c2cc1OCC	1	-5	36*	16	1
COc1ccccc1-c1noc(-c2ccc(N3CCOCC3)c([N+](=O)[O-])c2)n1	.	.	3	.	-2
CCn1c(=O)c(C(=O)NNC(=O)c2cccc(Cl)c2)c(O)c2ccccc21	5	-3	45*	12	18
Cc1ccc(NC(=O)C2CCN(S(=O)(=O)c3c(C)noc3/C=C/N(C)C)CC2)cc1	-1	-12	4	-29	1
CCOC(=O)c1c(-c2ccc(OC)cc2)cn2ccccc12	-3	-13	-1	62*	-1
CCc1nc2nc(C)c(NS(=O)(=O)c3ccc(F)c(C)c3)c(=O)n2[nH]1	.	.	-1	.	0
COc1ccccc1N1CCN(C(=O)c2coc(=O)c(Br)c2)CC1	-2	-17	-15	43*	1
O=C(CN1C(=O)NC2(CCCCCC2)C1=O)Nc1ccc(Cl)c([N+](=O)[O-])c1	-3	-21	.	.	.
COc1cc2[nH]c(C(=O)Nc3ccc(F)cc3)cc2c(OC)c1OC	.	.	-20	89*	-1
O=C(COC(=O)c1cc[n+]([O-])cc1)Nc1ccc(Br)cc1	2	-2	-2	-24	-1
Cc1ccccc1C(=O)NC(CC(C)C)C(=O)NN1C(=O)c2ccccc2C1=O (configuration not stated)	-3	3	-3	30*	0
